Measurements taken from ChEMBL document CHEMBL3433997, “St. Jude Leishmania screening dataset” (2016).

Legend:
Assay type in all cases: functional
[1] = target: Solute carrier family 2, facilitated glucose transporter member 1 (Homo sapiens) (UniProt P11166); experiment: ST_JUDE_LEISH: Cytotoxicity at 2uM final concentration against transgenic Leishmania Mexicana promastigotes LmGLUT1 that are glucose transport deficient and complemented with the human glucose transporter GLUT1. Activity is measured by DNA content using SYBR green in vitro
[2] = target: Hexose transporter 1 (Plasmodium falciparum) (UniProt O97467); experiment: ST_JUDE_LEISH: Cytotoxicity at 2uM final concentration against transgenic Leishmania Mexicana promastigotes LmPfHT that are glucose transport deficient and complemented with the Plasmodium falciparum hexose transporter. Activity is measured by DNA content using SYBR green in vitro
[3] = target: Glucose transporter (Leishmania mexicana) (UniProt O61059); experiment: ST_JUDE_LEISH: Cytotoxicity at 2uM final concentration against transgenic Leishmania Mexicana promastigotes LmGT2 that are glucose transport deficient and complemented with the L. Mexicana glucose transporter 2. Activity is measured by DNA content using SYBR green in vitro

Chain of Solute carrier family 2, facilitated glucose transporter member 1 (Homo sapiens) (P11166 whole entry): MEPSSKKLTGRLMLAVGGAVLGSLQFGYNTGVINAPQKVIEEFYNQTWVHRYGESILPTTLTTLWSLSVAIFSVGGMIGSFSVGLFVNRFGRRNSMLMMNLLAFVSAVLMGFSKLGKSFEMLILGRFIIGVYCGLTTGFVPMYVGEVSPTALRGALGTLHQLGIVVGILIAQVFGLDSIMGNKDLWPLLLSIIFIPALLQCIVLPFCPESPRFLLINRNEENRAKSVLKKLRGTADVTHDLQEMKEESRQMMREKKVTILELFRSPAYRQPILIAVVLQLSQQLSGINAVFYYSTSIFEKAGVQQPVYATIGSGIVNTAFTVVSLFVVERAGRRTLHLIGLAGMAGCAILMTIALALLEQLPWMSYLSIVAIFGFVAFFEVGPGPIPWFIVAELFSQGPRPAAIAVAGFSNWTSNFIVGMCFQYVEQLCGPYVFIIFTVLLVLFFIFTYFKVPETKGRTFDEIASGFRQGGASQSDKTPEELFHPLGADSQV

| Structure (SMILES) | inhibition [1] | inhibition [2] | inhibition [3] |
| --- | --- | --- | --- |
| O=C(Nc1nc(-c2ccccn2)cs1)c1ccccc1COc1ccccc1 | -2.49% | 1.21% | -1.57% |
| COc1ccc2nc3cc(Cl)ccc3c(Nc3ccc(O)c(CN4CC5CCC(CC5)C4)c3)c2c1 | 4.99% | 4.24% | 3.82% |
| Cc1ccccc1C1CCN(C2CCC(NC(=O)c3csc(-c4cccc(Cl)c4)n3)CC2)CC1 (centres undefined) | 9.21% | 12% | 8.46% |
| CNC(=O)c1cncc(/C=C/c2ccccc2S(N)(=O)=O)c1 | -0.22% | 4.59% | -0.59% |
| OC1CCC(Nc2ccc3ncc(-c4ccc(Cl)cc4)n3n2)CC1 (centres undefined) | 8.13% | 3.98% | 4.08% |
| CCCCCCCN(CCCCCCC)CCCC(=O)Nc1ccnc2ccc(OC)cc12 | 1.2% | 1.31% | -1.2% |
| COc1ccc2[nH]ccc(=NN=Cc3cccc(F)c3)c2c1 | 1.01% | 2.87% | 0.07% |
| COc1ccc(NC(=O)Nc2cccc(-c3cccc(-c4nc5cc(F)ccc5[nH]4)c3)c2)cc1 | 1.35% | 1.38% | 0.62% |
| Cc1cc(C(=O)OCC(=O)Nc2c(C)n(C)n(-c3ccccc3)c2=O)c(C)n1-c1ccc(F)cc1 | -2.25% | -1.81% | -0.97% |
| CC12CCC(C(=O)N(CC(O)Cn3c4ccc(Cl)cc4c4cc(Cl)ccc43)C1=O)C2(C)C (centres undefined) | 2.14% | 0.85% | 0.38% |
| CS(=O)(=O)CCNCc1nc(-c2ccc3c(Nc4ccc(F)c(O)c4)ccnc3c2)cs1 | 0.96% | 0.78% | 0.48% |
| C#CCOc1ccccc1CN1CCC(N2CCc3cc(NC(=O)c4cc(C)on4)ccc32)C1 (centres undefined) | 2.61% | 1.64% | 4.74% |
| Cc1n[nH]c2ccc(-c3cc(OC[C@@H](N)Cc4ccccc4)cnc3-c3ccccc3OCc3cccc(F)c3)cc12 | 9.75% | 1.05% | -0.42% |
| O=C(NC1CCC(CCN2Cc3cccc(C(F)(F)F)c3C2)CC1)c1cccc(-c2cccnc2)c1 (centres undefined) | 3.38% | 1.73% | 2.16% |
| COc1ccccc1C1CCN(CCN2CCC(NC(=O)c3ccc(-c4ccc(C#N)cc4)cc3)CC2)CC1 | -0.2% | 2.09% | 1.89% |
| O=C(N[C@@H](Cc1ccccc1)[C@H](O)CNC1CCCCC1)c1cc(C2CCCC2)cc(N2CCCC2=O)c1 | -1.39% | -1.21% | -3.12% |
| O=C(Nc1ccc(N2CCC(Nc3ccccn3)CC2)cc1)c1cnc(Cl)c(Cl)c1 | 18% | 10.4% | 4.85% |

| Structure (SMILES) | inhibition [1] | inhibition [2] | inhibition [3] |
| --- | --- | --- | --- |
| CCOCCCNc1ncc(-c2ccsc2)c(-c2nc(C)cs2)n1 | 8% | 6.73% | 7.32% |
| COc1ccccc1CCN1CCC(CN(C)Cc2ccc(O)c(Cl)c2)CC1 | 2.46% | 5.47% | 4.27% |
| CCn1c(-c2nc(-c3ccnc(N4CCN(C)CC4)c3)cnc2N)nc2cc(S(C)(=O)=O)ccc21 | 36.5% | 45.3% | 20.7% |
| COc1cccc(-c2ccc3c(-c4cccc(NC(C)=O)c4)cnc(N)c3c2)c1 | 5.41% | 4.32% | 3.78% |
| CCOC(=O)CCCOc1cc(Cc2cnc(N)nc2N)cc(OC)c1OC | 6.94% | 5.94% | 7.18% |
| Cc1ccc(-c2nc(N3CCN(C(=O)c4ccco4)CC3)c3ccccc3n2)cc1 | 2.55% | 0.57% | 0.1% |
| CSc1ccc(C=CC(=O)NC(=O)c2ccccc2O)cc1 | 1.32% | 2.44% | 1.41% |
| O=C(Nc1ccc2c(c1)OCO2)NC1CCN(c2ccnc(Nc3ccc(F)cc3)n2)C1 (centres undefined) | 0.34% | 6.37% | 3.79% |
| CCC(CC(C)C(=O)O)=C(c1ccccc1)c1ccccc1 (centres undefined) | -0.78% | -0.86% | 0.2% |
| CC(C)[C@H]1CC[C@H](C)C[C@@H]1OC(=O)N[C@@H](Cc1ccc(O)cc1)C(=O)NC1CCN(Cc2ccc(OCCCN(C)C)cc2)C1 (some centres undefined) | 5.09% | 3.96% | 3.06% |
| Cc1cc(N(CCN2CCCCC2)CCN2CCCCC2)nc(Nc2ccc(Cl)cc2)n1 | 3.2% | 1.3% | 2.83% |
| Clc1ccc2c(N3CCN(CCN4CCN(c5ccnc6cc(Cl)ccc56)CC4)CC3)ccnc2c1 | 0.09% | 0.23% | 0.08% |
| CCOC(=O)C(=O)N1c2ccc(OCC)cc2-c2c(ssc2=S)C1(C)C | -0.01% | 0.3% | 6.04% |
| Cc1cnc(C(=O)Nc2cccc(-c3csc(-c4nc5ccccc5[nH]4)c3)c2)cn1 | 5.41% | 1.2% | 3.93% |
| O=C(Nc1ccc(-c2oc(C(=O)NCCc3cccc(Cl)c3)cc2-c2ccncc2)cc1)Nc1cccc(Cl)c1 | 0.9% | 1.65% | 2.92% |
| Cc1cccc2nc(-c3ccc(-c4ccc(CNCC5CCCO5)cc4)cc3)[nH]c12 (centres undefined) | 16.3% | 14.9% | 6.42% |
